Test in all cases: qHTS profiling for inhibitors of Plasmodium falciparum proliferation (AID 504749); further: nearly all actives have a fitted effect of over 60% in size
Holding throughout (conditions): P. falciparum in erythrocytes, SYBR Green DNA, 72 h; series mostly up to 28.7 µM

One assay relates to CP185. The essentials:
(§1)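 Infected RBCs, 0.3% parasitemia/2.5% Hct final; cpd 72 h, 37 C, 5% CO2; lysis buffer with saponin/triton/SYBR Green I, o/n RT dark; FI 485/535; norm. to artemisinin (0.29 uM) and DMSO.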

Another assay relates to CP191. The essentials: as §1
The subject of another assay is CP192. In a few lines:
as §1

The next assay deals with CP194. The essentials:
as §1

The subject of the next assay is CP201. In a few lines:
as §1

The next assay relates to CP211. In a few lines: as §1
Another assay relates to CP217. In a few lines:
as §1

For a further assay, the system named is CP237. In a few lines: as §1
For the next assay, the system named is CP238. The essentials: as §1
Another assay has as its system CP247. In a few lines:
as §1

The subject of the next assay is CP250. The essentials:
as §1

The next assay concerns CP252. In a few lines:
as §1

The test system of the next assay is CP260. In a few lines: as §1
The subject of the next assay is CP262. In a few lines:
as §1

Another assay concerns CP265. The essentials: as §1
The subject of another assay is CP266. In a few lines: as §1
The subject of the next assay is CP268. The essentials: as §1
Another assay relates to CP215. In a few lines:
as §1

Another assay relates to CP256. The essentials:
as §1

In the next assay the test system is CP203. In a few lines: as §1

Data on 19 compounds can be found in PubChem BioAssay (NCATS).

The structures appear in SMILES notation. Records with an inconclusive call do not appear. Activity calls are given as the source filed them. The call rests on the fitted dose curve; in most records, active means well fitted inhibition curve with a large enough effect; inconclusive means small, poorly fitted or top-dose-only effect; inactive means flat fitted curve, though single readings scatter.
Potency means the concentration at half of the fitted maximal effect.

For the compound `CCN(CC)CCOC(=O)C(O)(c1ccccc1)c1ccccc1`, the Potency entry in the assay on CP185, in the assay with CP191, in the assay on CP192, in the assay with CP194, in the assay on CP201 and with CP211 was “inactive” in each case. For the same compound, the Potency entry in the assay on CP217, in the assay with CP237, in the assay with CP238, in the assay on CP247, with CP250 and with CP252 was “inactive” each time. The Potency entry in the assay on CP260, in the assay with CP262, in the assay with CP265, in the assay on CP266 and with CP268 was “inactive” each time.

`NP(N)(=O)NC(=O)c1ccc(F)cc1`: the Potency entry with CP191, in the assay with CP192, in the assay with CP194, in the assay with CP201, in the assay with CP211 and in the assay on CP215 was “inactive” each time. The Potency result with CP217, in the assay on CP237, with CP238, in the assay on CP247, in the assay on CP250 and with CP252 was “inactive” each time. The Potency entry in the assay with CP256, with CP260, in the assay on CP262, in the assay with CP265, in the assay on CP266 and with CP268 was “inactive” in each case.

Consider `CCN(CC)CCN1C(=O)CN=C(c2ccccc2F)c2cc(Cl)ccc21`, for which the Potency result in the assay on CP191, in the assay on CP192, in the assay with CP201, in the assay with CP215, with CP217 and in the assay on CP247 was “inactive” in each case. Further, the Potency entry in the assay with CP250, in the assay on CP252, in the assay with CP256, with CP260, in the assay with CP262 and in the assay with CP266 was “inactive” in each case. Further, the Potency result in the assay on CP268 is “inactive”.

With `C[C@]12C/C(=C/O)C(=O)C[C@@H]1CC[C@@H]1[C@@H]2CC[C@@]2(C)[C@H]1CC[C@]2(C)O`, the Potency result in the assay with CP185, in the assay on CP192, with CP194, with CP201, with CP203 and with CP211 was “inactive” in each case. For the same compound, the Potency result in the assay on CP215, with CP217, in the assay on CP237, with CP238, in the assay on CP250 and in the assay with CP252 was “inactive” each time. For the same compound, the Potency result in the assay on CP256, in the assay with CP260, in the assay on CP262, with CP265, with CP266 and with CP268 was “inactive” throughout.

For `C=C(C)[C@H]1Cc2c(ccc3c2O[C@@H]2COc4cc(OC)c(OC)cc4[C@@H]2C3=O)O1`, the Potency entry in the assay on CP185, in the assay on CP191, in the assay with CP192, in the assay with CP201, with CP211 and with CP215 was “inactive” throughout. Also, the Potency entry with CP217, in the assay with CP237, in the assay on CP238, with CP247, with CP250 and in the assay on CP252 was “inactive” each time. For the same compound, the Potency result in the assay with CP256, in the assay on CP260, with CP265, with CP266 and in the assay on CP268 was “inactive” in each case.

Turning to `COc1ccc(C(CN(C)C)C2(O)CCCCC2)cc1` (centres undefined), the Potency result with CP185, in the assay on CP191, in the assay on CP192, in the assay with CP201, in the assay with CP211 and with CP215 was “inactive” throughout. For the same compound, the Potency entry in the assay on CP217, in the assay with CP238, with CP247, in the assay with CP250, with CP252 and in the assay with CP256 was “inactive” throughout. The Potency entry in the assay on CP260, in the assay with CP262 and in the assay with CP268 was “inactive” throughout. In addition, the Potency in the assay with CP237 is 7.08 µM (active).

For the compound `N#CC(C#N)=Cc1ccc(O)c(O)c1`, the Potency entry in the assay on CP185, with CP192, with CP194, in the assay on CP201, in the assay with CP211 and with CP217 was “inactive” throughout. Besides, the Potency result in the assay with CP237, in the assay on CP238, with CP247, with CP252, in the assay on CP260 and with CP262 was “inactive” throughout. Also, the Potency result with CP265, with CP266 and in the assay with CP268 was “inactive” in each case.

Regarding `CC(C)(N)Cc1ccc(Cl)cc1`, the Potency entry in the assay with CP185, in the assay with CP191, with CP192, with CP201, with CP211 and in the assay on CP215 was “inactive” each time. Further, the Potency entry in the assay on CP217, in the assay on CP238, in the assay with CP247, in the assay on CP250, in the assay on CP252 and with CP256 was “inactive” throughout. Also, the Potency result with CP260, in the assay on CP262 and in the assay with CP266 was “inactive” each time. For the same compound, the Potency in the assay on CP237 was 8.91 µM (active).

On to `Fc1ccc(C(OCCN2CCN(CCCc3ccccc3)CC2)c2ccc(F)cc2)cc1`, for which the Potency in the assay with CP185 is 10 µM (active); with CP191 it was 10 µM (active); with CP211 it was 13.5 µM (active); in the assay with CP217, 8.91 µM (active); with CP237, 10 µM (active); with CP238, 12.6 µM (active). The Potency with CP247 is 10 µM (active); with CP252, 11.2 µM (active); in the assay with CP260 it was 10 µM (active). The Potency entry in the assay with CP262 is “inactive”.

`O=[N+]([O-])c1cc([As](=O)(O)O)ccc1O`: the Potency in the assay with CP191, in the assay with CP217, in the assay with CP237, in the assay on CP250, in the assay with CP252 and in the assay on CP260 was 3.16 µM (active) each time.

On to `Oc1ccc(Cl)cc1Cc1ccccc1`, for which the Potency result in the assay with CP185, in the assay with CP201, in the assay on CP211, with CP238, in the assay with CP250 and with CP262 was “inactive” in each case. Besides, the Potency entry in the assay with CP266 was “inactive”.

Turning to `CC(C)NCC(O)c1ccccc1Cl` (centres undefined), the Potency entry in the assay with CP201 and with CP266 was “inactive” in each case. Moreover, the Potency in the assay on CP217 is 10 µM (active); with CP237, 5.01 µM (active); with CP260, 11.2 µM (active).

In the case of `CC(=O)Nc1cc([As](=O)(O)O)ccc1O`, the Potency result in the assay on CP185, in the assay on CP191, with CP192, with CP194, with CP211 and in the assay on CP215 was “inactive” each time. In addition, the Potency result in the assay on CP217, in the assay with CP237, in the assay on CP238, in the assay with CP247, with CP250 and in the assay with CP252 was “inactive” throughout. The Potency entry in the assay on CP256, in the assay with CP260, with CP262, in the assay on CP265, in the assay on CP266 and in the assay on CP268 was “inactive” throughout.

With `CN1C(=S)CN=C(c2ccccc2)c2cc(Cl)ccc21`, the Potency result with CP185, in the assay on CP191, with CP194, with CP201, in the assay on CP211 and in the assay with CP215 was “inactive” each time. Also, the Potency result in the assay on CP217, with CP237, in the assay on CP238, with CP250, in the assay on CP252 and in the assay with CP256 was “inactive” in each case. Besides, the Potency result in the assay on CP260, in the assay with CP262, in the assay on CP265, in the assay with CP266 and with CP268 was “inactive” throughout.

Consider `CC(C)(C)NCC(O)c1cc(Cl)c(N)c(Cl)c1` (centres undefined), for which the Potency result in the assay with CP201, in the assay with CP211, in the assay on CP217, with CP247, with CP250 and with CP256 was “inactive” in each case. Further, the Potency result with CP266 and with CP268 was “inactive” each time. Also, the Potency with CP237 is 7.94 µM (active).

As for `CN1C[C@H](CNC(=O)OCc2ccccc2)C[C@@H]2c3cccc4c3c(cn4C)C[C@H]21`, the Potency in the assay with CP185 is 8.91 µM (active); in the assay with CP211 it was 9.53 µM (active); with CP217, 7.94 µM (active); in the assay with CP237 it was 8.91 µM (active); in the assay on CP238 it was 11.2 µM (active); with CP252, 10 µM (active). Also, the Potency in the assay on CP256 was 6.31 µM (active); in the assay with CP260, 11.2 µM (active); in the assay with CP262 it was 6.75 µM (active); with CP265, 5.62 µM (active).

For `FC(F)(F)c1cccc(C2=CCN(CCc3ccc4ccccc4c3)CC2)c1`, the Potency entry in the assay on CP185, in the assay on CP192, with CP194, in the assay with CP201, with CP211 and with CP215 was “inactive” each time. For the same compound, the Potency entry with CP217, in the assay with CP237, in the assay with CP238, in the assay with CP247, in the assay with CP250 and with CP252 was “inactive” throughout. For the same compound, the Potency result in the assay with CP260, in the assay on CP262, in the assay with CP265 and with CP266 was “inactive” in each case.

Turning to `N[C@@H](Cc1ccc(N(CCCl)CCCl)cc1)C(=O)O`, the Potency result in the assay on CP192, in the assay on CP201, with CP211, in the assay with CP215, in the assay with CP256 and in the assay on CP262 was “inactive” each time. Moreover, the Potency result in the assay with CP266 and in the assay on CP268 was “inactive” in each case.

With `CC[C@@H](CO)NC(=O)[C@@H]1C=C2c3cccc4[nH]cc(c34)C[C@H]2N(C)C1`, the Potency entry with CP185, with CP191, in the assay with CP194, with CP201, with CP211 and in the assay on CP215 was “inactive” in each case. Further, the Potency result in the assay with CP217, with CP237, in the assay with CP238, in the assay on CP247, in the assay with CP250 and in the assay with CP252 was “inactive” in each case. Besides, the Potency result in the assay on CP256, in the assay with CP260, with CP262, in the assay on CP265, in the assay with CP266 and with CP268 was “inactive” each time.
